Measurements: the supplement of paper PMC10498489
Among all 2,300 compounds or so, about 330 (14%) showed activity.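 How the source made its calls: active = median modified Z-score above 1.96; inactive = 1.96 or below.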 A selection follows.

tested on: HepG2 Srxn1-GFP reporter cells (+30 nM CDDO-Me); assay: Srxn1-GFP intensity median modified Z-score relative to plate median; higher = stronger NRF2 / oxidative stress reporter activation, active = hit call of the paper; details: 10 µM; exposure time: 24h
How it was run: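 In 96-well plates holding 20,000 HepG2 Srxn1-GFP BAC reporter cells per well, compound at 10 μM and an NRF2 activator at 30 nM were added together for 24 h, with DMSO at ≤0.1%, across three replicate plates. After fixation in formaldehyde and Hoechst staining, confocal images were analysed cell by cell for cytoplasmic GFP, and images containing under 100 cells were excluded. Values are replicate medians of the per-plate modified Z-score of GFP intensity, scaled by 1.4826 × median absolute deviation.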

Row | Structure (SMILES) | Srxn1-GFP intensity median modified Z-score
1 | CC(C)(C)NCC(O)COc1cccc2c1C[C@H](O)[C@H](O)C2 (stereo partly drawn) [euspeclibcmpd814] | 0.0394 (inactive)
2 | C[C@@H]1CC2C3CC=C4CC(=O)C=C[C@]4(C)[C@@]3(Cl)[C@@H](O)C[C@]2(C)[C@@]1(OC(=O)c1ccco1)C(=O)CCl (stereo partly drawn) [euspeclibcmpd756] | 2.37 (active)
3 | Cc1c(C)c2c(c(C)c1O)CCC(C)(C(=O)O)O2 (stereo not drawn) [euspeclibcmpd1989] | -0.727 (inactive)
4 | O=C(Oc1cccc2cccnc12)c1ccccc1Cl | 1.65 (inactive)
5 | C[C@@H]1O[C@@H](O[C@H]2[C@@H](Oc3cc(O)c4c(c3)O[C@H](c3ccc(O)cc3)CC4=O)O[C@H](CO)[C@@H](O)[C@@H]2O)[C@H](O)[C@H](O)[C@H]1O [euspeclibcmpd1504] | -0.249 (inactive)
6 | O=C(O[C@@H]1Cc2c(O)cc(O)cc2O[C@@H]1c1cc(O)c(O)c(O)c1-c1c([C@H]2Oc3cc(O)cc(O)c3C[C@H]2OC(=O)c2cc(O)c(O)c(O)c2)cc(O)c(O)c1O)c1cc(O)c(O)c(O)c1 [euspeclibcmpd2312] | -0.214 (inactive)
7 | CC[C@]1(O)CC2CN(CCc3c([nH]c4ccccc34)[C@@](C(=O)OC)(c3cc4c(cc3OC)N(C)[C@H]3[C@@](O)(C(=O)OC)[C@H](OC(C)=O)[C@]5(CC)C=CCN6CC[C@]43[C@@H]65)C2)C1 (stereo partly drawn) [euspeclibcmpd320] | 25.8 (active)
8 | CC(C)C1CCC(C(=O)NC(Cc2ccccc2)C(=O)O)CC1 (stereo not drawn) [euspeclibcmpd675] | -0.338 (inactive)
9 | COC(=O)C1=C(C)N=C(C)C(C(=O)OCCN(C)Cc2ccccc2)C1c1cccc([N+](=O)[O-])c1 (stereo not drawn) [euspeclibcmpd393] | -0.375 (inactive)
10 | NC(Cc1cc(I)c(Oc2ccc(O)c(I)c2)c(I)c1)C(=O)O (stereo not drawn) [euspeclibcmpd346] | -0.0135 (inactive)
11 | COC(=O)C(NC(=O)CCCCn1cnc2c(N)ncnc21)C(C)C (stereo not drawn) | 1.19 (inactive)
12 | Cc1cccc(Nc2ccccc2C(=O)O)c1C | 0.337 (inactive)
13 | COc1ccc2c(c1)CCC1C2CC[C@@]2(C)C1CC[C@@H]2O (stereo partly drawn) [euspeclibcmpd2297] | 4.5 (active)
14 | CN=C(C[N+](=O)[O-])NCCSCc1csc(CN(C)C)n1 [euspeclibcmpd900] | -0.00145 (inactive)
15 | O=C(OCC(=O)N1CCCC1)c1sc2cc(Cl)cc(Cl)c2c1Cl | 0.374 (inactive)
16 | C=C[C@@]1(C)CC(=O)[C@@]2(O)[C@](C)(O1)[C@@H](OC(C)=O)[C@@H](O)C1C(C)(C)CC[C@H](O)[C@@]12C (stereo partly drawn) [euspeclibcmpd604] | -1.15 (inactive)
17 | CC(CCC(=O)O)[C@H]1CCC2C3CC[C@@H]4C[C@H](O)CC[C@]4(C)C3C[C@H](O)[C@@]21C (stereo partly drawn) [euspeclibcmpd2112] | -0.195 (inactive)
18 | CN(C)CC/C=C1/c2ccccc2COc2ccccc21 [euspeclibcmpd104] | 1.4 (inactive)
19 | CCN(CC)C(=O)C1(c2ccccc2)CC1CN (stereo not drawn) [euspeclibcmpd689] | -0.729 (inactive)
20 | Cc1c(Cl)cccc1Nc1ccccc1C(=O)O [euspeclibcmpd1068] | 4.04 (active)
21 | O=C(Nc1cccc(Oc2cnccn2)c1)c1cc2cc(F)ccc2[nH]1 | 1.62 (inactive)
22 | CCN(CC)CCOC(=O)C(c1ccccc1)c1ccccc1 [euspeclibcmpd520] | 0.792 (inactive)
23 | N=c1[nH]c(=S)c2nc[nH]c2[nH]1 [euspeclibcmpd292] | 28.2 (active)
24 | CN1C/C(=C/c2cccs2)C(=O)/C(=C/c2cccs2)C1 | 1.25 (inactive)

Row | Structure (SMILES) | Srxn1-GFP intensity median modified Z-score
25 | COC(=O)c1c(C)c2c(c(C)c1O)OC(=O)c1c(C)c(Cl)c(O)c(Cl)c1O2 [euspeclibcmpd1600] | 12.9 (active)
26 | Cc1c(NC(=O)c2ccsc2)c(=O)n(-c2ccccc2)n1C | 0.403 (inactive)
27 | Oc1ccc(C=Cc2cc(O)cc(O)c2)cc1 [euspeclibcmpd1411] | 12.1 (active)
28 | Cc1nc2ccccn2c(=O)c1CCN1CCC(C(=O)c2ccc(F)cc2)CC1 [euspeclibcmpd878] | -0.586 (inactive)
29 | CC(C)(ON=C(C(=O)NC1C(=O)N2C(C(=O)O)=C(C[n+]3ccccc3)CSC12)c1csc(=N)[nH]1)C(=O)O (stereo not drawn) [euspeclibcmpd603] | -0.205 (inactive)
30 | C/C1=C/CC(C)(C)/C=C/C/C(C)=C/CC1 [euspeclibcmpd1338] | 0.112 (inactive)
31 | CN1CCN2c3ccccc3Cc3ccccc3C2C1 (stereo not drawn) [euspeclibcmpd961] | 0.112 (inactive)
32 | O=C1C=Cc2c(c(O)c3ccccc3c2O)C1=O [euspeclibcmpd1683] | 0.752 (inactive)
33 | CCCCCN(C)CCC(O)(P(=O)(O)O)P(=O)(O)O [euspeclibcmpd2308] | -0.118 (inactive)
34 | CC(=O)C(N)C(O)O (stereo not drawn) [euspeclibcmpd2348] | -0.525 (inactive)
35 | NS(=O)(=O)N1CCN(C(=O)OCC(F)(F)F)CC1 | 0.381 (inactive)
36 | CC(=O)C(N)C(O)O (stereo not drawn) [euspeclibcmpd1109] | -0.112 (inactive)
37 | CCCCCCCCCCC[C@@H](C[C@H]1OC(=O)C1CCCCCC)OC(=O)C(CC(C)C)NC=O (stereo partly drawn) [euspeclibcmpd681] | -0.557 (inactive)
38 | C=C[C@](C)(O)CCC=C(C)C [euspeclibcmpd1465] | -0.00229 (inactive)
39 | O=C(O)c1cc(O)c(O)c(O)c1 [euspeclibcmpd1010] | -0.0488 (inactive)
40 | Cc1cccc(Nc2ccccc2C(=O)O)c1C [euspeclibcmpd373] | 2.69 (active)
41 | CC(=O)C1CCC2C3CC=C4C[C@@H](O)CC[C@]4(C)C3CC[C@]12C (stereo partly drawn) [euspeclibcmpd1041] | 0.815 (inactive)
42 | CC(OC(=O)c1cc(Cl)ccc1O)C(=O)Nc1ccc([N+](=O)[O-])cc1Cl (stereo not drawn) | 1.24 (inactive)
43 | O=C(OCc1ccccc1)c1ccccc1 [euspeclibcmpd510] | 0.252 (inactive)
44 | Oc1cc2c(cc1O)=C1c3ccc(O)c(O)c3OCC1(O)C=2 (stereo not drawn) [euspeclibcmpd1969] | -0.521 (inactive)
45 | COC(=O)NN=Cc1c[n+]([O-])c2ccccc2[n+]1[O-] [euspeclibcmpd737] | 0.066 (inactive)
46 | O=C1/C(=C/c2cccs2)CCC/C1=C\c1cccs1 [euspeclibcmpd465] | 36.6 (active)
47 | CC(=O)OCC(=O)[C@@]1(O)CCC2C3CC=C4CC(=O)CC[C@]4(C)C3C(=O)C[C@@]21C (stereo partly drawn) [euspeclibcmpd74] | -0.793 (inactive)
48 | COC(=O)c1cc(-c2ccccc2)nc2ccccc12 | 1.89 (inactive)
